# Test results published in PubChem BioAssay (Tox21).
# Inconclusive results are not listed. Unmarked numbers belong to inactive results. Active and inactive are the calls of the source. The call rests on the fitted dose curve.
# Experiment: qHTS assay for small molecule disruptors of the mitochondrial membrane potential - cell viability (AID 720634); further: nearly all actives have a fitted effect of over 20% in size;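 on activity change, negative = cytotoxicity: human HepG2 liver cancer cells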
# Conditions: HepG2 viability, ATP luminescence (CellTiter-Glo), 1 h; series mostly up to 83.2 µM; activity change, negative = cytotoxicity: at the top concentration
# Source text: U.S. Tox21 Program National Center for Advancing Translational Sciences [NCATS] NIH Chemical Genomics Center [NCGC] U.S. Environmental Protection Agency [EPA] National Institutes of Environmental Health Sciences [NIEHS] National Toxicology Program [NTP] U.S. Food and Drug Administration [FDA] Tox21 Assay Overview: Mitochondrial membrane potential (MMP), one of the parameters for mitochondrial function, is generated by mitochondrial electron transport chain that creates an electrochemical gradient by a series of redox reactions. This gradient drives the synthesis of ATP, a crucial molecule for various cellular processes. Measuring MMP in living cells is commonly used to assess the effect of chemicals on mitochondrial function; decreases in MMP can be detected using lipophilic cationic fluorescent dyes. […] The dye accumulates in the mitochondria of healthy cells as aggregates, with red fluorescence. The mitochondrial potential decreases and the dye could not accumulate in the mitochondria and remains in the cytoplasm in monomers, with green fluorescence. In addition to the mitochondrial potential assay, these cells were also used to test the cytotoxicity by determining the cell viability in the culture based on the quantitation of ATP present. The cytotoxicity was measured in the same assay well of MMP assay.
# Tox21 Assay Protocol Summary: 2,000 HepG2 cells in 5 uL/well were dispensed into black, clear-bottom 1536-well plates using a Multidrop Combi (Thermo Scientific) dispenser. The assay plates were incubated for an overnight at 37 C to allow cells to attach to the wells, followed by the transfer of 23 nL compound or DMSO vehicle by a pin tool (Kalypsys). The plates were incubated for 1 hr at 37 C and 5% CO2, followed by the addition of 5 uL of 2X m-MPI dye into each well using Flying Reagent Dispenser (Aurora Discovery) and then CellTiter-Glo reagent was added at 4 uL/well and incubated 30 min at room temperature. Then luminescence intensity was quantified on a ViewLux CCD-based plate reader.
# On the % scale 0 is the no-effect control and ±100 the full control effect; potency means the concentration at half of the fitted maximal effect.
SMILES,"activity change, negative = cytotoxicity",Potency
O=C(O)Cc1ccc(-c2ccccc2)cc1,6.77% [at 39.1 µM],–
CN(C(=O)C(Cl)Cl)c1ccc(OC(=O)c2ccco2)cc1,7.11%,–
NC(=O)Nc1ccc(Cl)cc1,2.39%,–
Fc1c(F)c(F)c(Br)c(F)c1F,4.4%,–
COC(=O)Nc1nc2ccc(C(=O)c3cccs3)cc2[nH]1,36.2%,–
CC(CCc1ccc2c(c1)OCO2)NN (stereo not given),8.3%,–
CCOC(=O)c1ccccc1OC,5.48%,–
CCCCC(CC)CNCC(CC)CCCC (stereo not given),-3.95%,–
CC[C@H](NC(=O)c1cc(F)ccc1NS(=O)(=O)c1cccc2cccnc12)c1ccccc1,-20.7%,–
C=CC(C)=CCC=C(C)C,-13.3%,–
c1cnc2c(n1)CCCC2,-0.799%,–
CC(=O)OCC(=O)[C@@]12OC(C)(C)O[C@@H]1C[C@H]1[C@@H]3C[C@H](F)C4=CC(=O)C=C[C@]4(C)[C@@]3(F)[C@@H](O)C[C@@]12C,8.01% [at 39.1 µM],–
OCC1CC=CCC1 (stereo not given),6.3%,–
CCCOC(=O)c1ccc(N)cc1,5.74%,–
CC1(C)C(=O)N(Br)C(=O)N1Cl,18.5%,–
CC(C)(CCl)c1ccccc1,4.76%,–
C=CC(C)(C)CC(=O)OC,8.28% [at 95.3 µM],–
C[Si]1(C)O[Si](C)(C)O[Si](C)(C)O1,4.37%,–
CCCCN(CCCC)CCCOC(=O)c1ccc(N)cc1,13.3% [at 39.1 µM],–
COc1cc2[nH]c(=O)[nH]c(=O)c2cc1OC,9.85% [at 39.1 µM],–

SMILES,"activity change, negative = cytotoxicity",Potency
Nc1ccc(Cl)cc1[N+](=O)[O-],-14%,–
O=C(Nc1ccc([N+](=O)[O-])cc1)Nc1ccc([N+](=O)[O-])cc1,-4.91%,–
CC1CC(=O)NN=C1c1ccc(NCC(C)(C)NCC(O)COc2cc(Cl)ccc2C#N)cc1 (stereo not given),-6.11%,–
CC(C)CCCCCOC(=O)CCCCC(=O)OCCCCCC(C)C,12.2%,–
COC(=O)[C@@H]1CC2=CC(=O)CC[C@]2(C)[C@@]23O[C@@H]2C[C@@]2(C)[C@@H](CC[C@@]24CCC(=O)O4)[C@H]13,9.69%,–
Oc1ccc(Nc2ccccc2)cc1,4.19%,–
CCC(C(=O)OCCN(CC)CC)c1ccccc1 (stereo not given),-0.85%,–
CCCCCC=CCC=CCCCCCCCC(=O)OCC,-7.32%,–
CCCCCCCCCCCC[N+](C)(C)CC(=O)[O-],20.2%,–
CC(C)OCC1CO1 (stereo not given),-7.63%,–
CCOC(=O)c1ccccc1C,-7.88%,–
CCOC(=O)CC(=O)C(=O)OCC,14.7%,–
Cc1occc1C(=O)Nc1ccc(C(=O)N2CCC(F)(F)/C(=C\C(=O)N3CCC(N4CCCCC4)CC3)c3ccccc32)cc1,2.73% [at 39.1 µM],–
Cc1cc(O)c(C(C)C)cc1Cl,3.99%,–
C[N+]1(C)CCC(=C(c2ccccc2)c2ccccc2)CC1,10.2% [at 39.1 µM],–
CC(C)(O)c1ccccc1CC[C@@H](SCC1(CC(=O)O)CC1)c1cccc(/C=C/c2ccc3ccc(Cl)cc3n2)c1,-1.12%,–
N#C[C@@H]1C[C@@H]2C[C@@H]2N1C(=O)[C@@H](N)C12CC3CC(CC(O)(C3)C1)C2,-7.48%,–
COCCOC(=O)C1=C(C)NC(C)=C(C(=O)OC/C=C/c2ccccc2)C1c1cccc([N+](=O)[O-])c1 (stereo not given),–,9.44 µM (active)
N#C/C(=C1\SCC(c2ccccc2Cl)S1)n1ccnc1 (stereo not given),-10.3%,–
C=C(C)C(=O)OCCOC(=O)CC(C)=O,9.92%,–
